{
  "source": "PubChem BioAssay (NCI)",
  "note": "About 83,000 compounds went through this panel and 20% of them were active in at least one assay; those are over-represented in the sample as a whole.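 Assay: single dose, 48 h. Readout: percent growth (0 = no net growth; negative = cell death). Active: <10.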 The source made the active and inactive calls.",
  "data": [
    {"tested_on": "MDA-MB-468 breast", "assay": "NCI-60 one-dose screen, 48 h (100 = growth as untreated, 0 = no growth, -100 = all killed)", "conditions": "10 µM unless noted", "values": [
      {"smiles": "O=C1c2ccccc2C(=O)c2c(N=Nc3sc(=O)[nH]c3S)cccc21", "growth": "104% (inactive)"},
      {"smiles": "Nc1ncnc2c1N=C(c1ccc(Cl)cc1)CC(c1cccc(Nc3ccnc4cc(Cl)ccc34)c1)N2", "note": "(stereo not given)", "growth": "75% (inactive)"},
      {"smiles": "CCCCCCCCCCCCCCCC(=O)OC[C@@]1(O)C[C@@]23CC[C@@H]4C(C)(C)[C@H](O)CC[C@@]4(C)[C@@H]2CC[C@H]1C3", "growth": "112% (inactive)"},
      {"smiles": "Cc1ccc(-n2nc(C(C)(C)C)cc2NC(=O)NCc2cc(F)ccc2Oc2ccc3c(cnn3CCO)c2)cc1", "growth": "23.5% (inactive)"},
      {"smiles": "CC1(C)CC(=O)C2=C(C1)N(c1ccc(OC(F)(F)F)cc1)C(N)=C(C#N)C2c1ccc(Cl)cc1", "note": "(stereo not given)", "growth": "93.1% (inactive)"},
      {"smiles": "COc1ccc(/C=N\\NC(=O)c2cnn(CC(O)c3ccccc3)c2N)cc1OCc1ccc(Cl)cc1", "note": "(stereo not given)", "growth": "76.8% (inactive)"},
      {"smiles": "CCOC(=O)CNP(=O)(OC[C@@H](Cc1ccccc1)NC(=O)c1cc2ccccc2s1)Oc1ccccc1", "note": "(stereo not given in full)", "growth": "-5% (active)"},
      {"smiles": "NC(=O)C1CCCN(Cc2c[nH]c3ccccc23)C1", "note": "(stereo not given)", "growth": "97.7% (inactive)"},
      {"smiles": "Cc1ccc(C)c(S(=O)(=O)NC2c3ccccc3Oc3ccccc32)c1", "growth": "85% (inactive)"},
      {"smiles": "CC(=O)N1N=C(c2cccc(Nc3ccncc3)c2)CC1c1ccccc1", "note": "(stereo not given)", "growth": "79.8% (inactive)"},
      {"smiles": "CC1(C)N=C(N)N=C(N)N1c1cccc(CCCCc2ccccc2)c1", "growth": "-57.7% (active)"},
      {"smiles": "COc1ccc(/C=C2\\SC(=Nc3ccccc3)NC2=O)cc1", "growth": "-84.8% (active)"},
      {"smiles": "O=C(Nc1cccc(Cl)c1)Nc1nc2ccc([N+](=O)[O-])cc2s1", "growth": "-29.1% (active)"},
      {"smiles": "CC(C)(C)C(=O)Nc1nc2c(s1)CCc1ccn(S(=O)(=O)c3ccccc3)c1-2", "growth": "88.7% (inactive)"},
      {"smiles": "CCOC(=O)c1c(C)[nH]c(C)c1C=O", "growth": "99.1% (inactive)"},
      {"smiles": "COc1ccc(-c2cc(-c3ccc(N(C)C)cc3)n3c(n2)nc2ccccc23)cc1", "growth": "50.8% (inactive)"},
      {"smiles": "N#Cc1cc2[nH]c3ccc(OC(F)(F)F)cc3c2oc1=O", "growth": "95.2% (inactive)"},
      {"smiles": "COc1ccc(-c2cc(-c3nnc(SC/C(=N\\O)c4ccccc4)n3-c3ccccc3)c3ccccc3n2)cc1", "growth": "107% (inactive)"},
      {"smiles": "C[C@@H](C(=O)NCCCC#Cc1cnc(Nc2ccc(C#N)cc2)nc1NC1CC1)N(C)C(=O)/C=C/CN(C)C", "growth": "39.2% (inactive)"},
      {"smiles": "Nc1n[nH]c2ccc([C@@H]3Nc4ccc5cn[nH]c5c4[C@H]4C5CCC(C5)[C@@H]34)cc12", "note": "(stereo not given in full)", "growth": "-6.84% (active)"},
      {"smiles": "CC(=O)/C(=C/c1ccccc1)C(=O)CC(C)C", "growth": "93.7% (inactive)"},
      {"smiles": "C=C(C)[C@@H]1CC[C@]2(C(=O)NCCCCCCN(CCCN)CCCN)CC[C@]3(C)[C@H](CC[C@@H]4[C@@]5(C)CC[C@H](OCCCN)C(C)(C)[C@@H]5CC[C@]43C)[C@@H]12", "growth": "21.2% [100 µM] (inactive)"},
      {"smiles": "COc1ccc(C2CC(c3ccc(Nc4nc(Nc5ccc(F)cc5)nc(Nc5ccc(Cl)cc5)n4)cc3)=NN2C(C)=O)cc1", "note": "(stereo not given)", "growth": "104% (inactive)"},
      {"smiles": "CC(=O)C1CCC2C3CC=C4CC(SC(=N)N)CCC4(C)C3CCC12C", "note": "(stereo not given)", "growth": "-36.8% (active)"},
      {"smiles": "O=C(COc1ccc(-c2nc3cc(Cl)c(Cl)cc3[nH]2)cc1)N=Nc1c(O)[nH]c2ccccc12", "growth": "-49.5% (active)"},
      {"smiles": "O=CN(SSN(C=O)C1CCCCC1)C1CCCCC1", "growth": "108% (inactive)"},
      {"smiles": "CC(C)(C)NCCC(O)c1cc2c(Cl)cc(Cl)cc2c2cc(C(F)(F)F)ccc12", "note": "(stereo not given)", "growth": "-85.7% (active)"},
      {"smiles": "COc1ccc(C/C(C)=C(\\c2ccc(Cl)cc2)c2ccc(OCCN3CCCC3)cc2)cc1", "growth": "70% (inactive)"},
      {"smiles": "COc1ccc2[nH]c(-c3ccccc3)cc2c1", "growth": "96.9% (inactive)"},
      {"smiles": "COc1cc(-c2nc3sccn3c2-c2ccnc(NCCNS(=O)(=O)c3ccc(F)cc3)n2)ccc1F", "growth": "4.24% (active)"},
      {"smiles": "Oc1ccc(N=Nc2ccc(Br)cc2)c(O)c1", "growth": "15.4% (inactive)"},
      {"smiles": "N#Cc1c(N)nnn1Cc1cc(=O)oc2c1ccc1ccccc12", "growth": "106% (inactive)"},
      {"smiles": "COc1cnc2c(c1)C(=O)c1c-2n(CCCNC(C)C)c(=O)c2cc(Cl)ccc12", "growth": "17.7% (inactive)"},
      {"smiles": "Br/C(=N\\Nc1nn[nH]n1)c1ccccc1", "growth": "104% (inactive)"},
      {"smiles": "CO[C@]12C=C/C(=C(/C(=O)OCc3cccnc3)C(=O)CCCCCCCC[C@]3(OC)C=C/C(=C(/C(=O)OCc4cccnc4)C(=O)CCCCCCCC1)O3)O2", "growth": "-50.5% (active)"},
      {"smiles": "COc1ccc(N2CCN(S(=O)(=O)c3oc(-c4ccccc4)nc3C#N)CC2)cc1", "growth": "79.6% (inactive)"},
      {"smiles": "c1ccc(Nc2cc(-c3cccnc3)[nH]n2)cc1", "growth": "106% (inactive)"},
      {"smiles": "CCc1nc(C(N)=O)c(Nc2ccc(N3CCC(N4CCN(C)CC4)CC3)c(OC)c2)nc1NC1CCOCC1", "growth": "69.7% (inactive)"},
      {"smiles": "O=C1CCCc2nc(Nc3ccc(S(=O)(=O)Nc4ccc([N+](=O)[O-])cc4)cc3)ncc21", "growth": "99.8% (inactive)"},
      {"smiles": "COC(=O)[C@H](Cc1cn(C)cn1)NC(=O)[C@@H](NC(=O)Nc1cc(C(F)(F)F)cc(C(F)(F)F)c1)C(C)C", "growth": "-60.4% [100 µM] (active)"}
    ]}
  ]
}
